Pf apPOL block = Pf-apPOL DNA polymerase inhibition. Recombinant Pf-apPOL, molecular beacon fluorescence, 1.5 h. inhibition, % at 10 µM. 210,000 tested, 0.25% active. AID 1794808
mHTT-CaM PPI inh = mHTT-calmodulin interaction abrogation. AlphaScreen His-mHTT/GST-CaM binding, luminescence. P42858. 190,000 tested, 3.6% active. inhibition, % at 15 µM;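 also: 0% = both proteins with DMSO and 100% = one protein alone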
Target sequence (P42858 whole entry, looked up, stated change not applied): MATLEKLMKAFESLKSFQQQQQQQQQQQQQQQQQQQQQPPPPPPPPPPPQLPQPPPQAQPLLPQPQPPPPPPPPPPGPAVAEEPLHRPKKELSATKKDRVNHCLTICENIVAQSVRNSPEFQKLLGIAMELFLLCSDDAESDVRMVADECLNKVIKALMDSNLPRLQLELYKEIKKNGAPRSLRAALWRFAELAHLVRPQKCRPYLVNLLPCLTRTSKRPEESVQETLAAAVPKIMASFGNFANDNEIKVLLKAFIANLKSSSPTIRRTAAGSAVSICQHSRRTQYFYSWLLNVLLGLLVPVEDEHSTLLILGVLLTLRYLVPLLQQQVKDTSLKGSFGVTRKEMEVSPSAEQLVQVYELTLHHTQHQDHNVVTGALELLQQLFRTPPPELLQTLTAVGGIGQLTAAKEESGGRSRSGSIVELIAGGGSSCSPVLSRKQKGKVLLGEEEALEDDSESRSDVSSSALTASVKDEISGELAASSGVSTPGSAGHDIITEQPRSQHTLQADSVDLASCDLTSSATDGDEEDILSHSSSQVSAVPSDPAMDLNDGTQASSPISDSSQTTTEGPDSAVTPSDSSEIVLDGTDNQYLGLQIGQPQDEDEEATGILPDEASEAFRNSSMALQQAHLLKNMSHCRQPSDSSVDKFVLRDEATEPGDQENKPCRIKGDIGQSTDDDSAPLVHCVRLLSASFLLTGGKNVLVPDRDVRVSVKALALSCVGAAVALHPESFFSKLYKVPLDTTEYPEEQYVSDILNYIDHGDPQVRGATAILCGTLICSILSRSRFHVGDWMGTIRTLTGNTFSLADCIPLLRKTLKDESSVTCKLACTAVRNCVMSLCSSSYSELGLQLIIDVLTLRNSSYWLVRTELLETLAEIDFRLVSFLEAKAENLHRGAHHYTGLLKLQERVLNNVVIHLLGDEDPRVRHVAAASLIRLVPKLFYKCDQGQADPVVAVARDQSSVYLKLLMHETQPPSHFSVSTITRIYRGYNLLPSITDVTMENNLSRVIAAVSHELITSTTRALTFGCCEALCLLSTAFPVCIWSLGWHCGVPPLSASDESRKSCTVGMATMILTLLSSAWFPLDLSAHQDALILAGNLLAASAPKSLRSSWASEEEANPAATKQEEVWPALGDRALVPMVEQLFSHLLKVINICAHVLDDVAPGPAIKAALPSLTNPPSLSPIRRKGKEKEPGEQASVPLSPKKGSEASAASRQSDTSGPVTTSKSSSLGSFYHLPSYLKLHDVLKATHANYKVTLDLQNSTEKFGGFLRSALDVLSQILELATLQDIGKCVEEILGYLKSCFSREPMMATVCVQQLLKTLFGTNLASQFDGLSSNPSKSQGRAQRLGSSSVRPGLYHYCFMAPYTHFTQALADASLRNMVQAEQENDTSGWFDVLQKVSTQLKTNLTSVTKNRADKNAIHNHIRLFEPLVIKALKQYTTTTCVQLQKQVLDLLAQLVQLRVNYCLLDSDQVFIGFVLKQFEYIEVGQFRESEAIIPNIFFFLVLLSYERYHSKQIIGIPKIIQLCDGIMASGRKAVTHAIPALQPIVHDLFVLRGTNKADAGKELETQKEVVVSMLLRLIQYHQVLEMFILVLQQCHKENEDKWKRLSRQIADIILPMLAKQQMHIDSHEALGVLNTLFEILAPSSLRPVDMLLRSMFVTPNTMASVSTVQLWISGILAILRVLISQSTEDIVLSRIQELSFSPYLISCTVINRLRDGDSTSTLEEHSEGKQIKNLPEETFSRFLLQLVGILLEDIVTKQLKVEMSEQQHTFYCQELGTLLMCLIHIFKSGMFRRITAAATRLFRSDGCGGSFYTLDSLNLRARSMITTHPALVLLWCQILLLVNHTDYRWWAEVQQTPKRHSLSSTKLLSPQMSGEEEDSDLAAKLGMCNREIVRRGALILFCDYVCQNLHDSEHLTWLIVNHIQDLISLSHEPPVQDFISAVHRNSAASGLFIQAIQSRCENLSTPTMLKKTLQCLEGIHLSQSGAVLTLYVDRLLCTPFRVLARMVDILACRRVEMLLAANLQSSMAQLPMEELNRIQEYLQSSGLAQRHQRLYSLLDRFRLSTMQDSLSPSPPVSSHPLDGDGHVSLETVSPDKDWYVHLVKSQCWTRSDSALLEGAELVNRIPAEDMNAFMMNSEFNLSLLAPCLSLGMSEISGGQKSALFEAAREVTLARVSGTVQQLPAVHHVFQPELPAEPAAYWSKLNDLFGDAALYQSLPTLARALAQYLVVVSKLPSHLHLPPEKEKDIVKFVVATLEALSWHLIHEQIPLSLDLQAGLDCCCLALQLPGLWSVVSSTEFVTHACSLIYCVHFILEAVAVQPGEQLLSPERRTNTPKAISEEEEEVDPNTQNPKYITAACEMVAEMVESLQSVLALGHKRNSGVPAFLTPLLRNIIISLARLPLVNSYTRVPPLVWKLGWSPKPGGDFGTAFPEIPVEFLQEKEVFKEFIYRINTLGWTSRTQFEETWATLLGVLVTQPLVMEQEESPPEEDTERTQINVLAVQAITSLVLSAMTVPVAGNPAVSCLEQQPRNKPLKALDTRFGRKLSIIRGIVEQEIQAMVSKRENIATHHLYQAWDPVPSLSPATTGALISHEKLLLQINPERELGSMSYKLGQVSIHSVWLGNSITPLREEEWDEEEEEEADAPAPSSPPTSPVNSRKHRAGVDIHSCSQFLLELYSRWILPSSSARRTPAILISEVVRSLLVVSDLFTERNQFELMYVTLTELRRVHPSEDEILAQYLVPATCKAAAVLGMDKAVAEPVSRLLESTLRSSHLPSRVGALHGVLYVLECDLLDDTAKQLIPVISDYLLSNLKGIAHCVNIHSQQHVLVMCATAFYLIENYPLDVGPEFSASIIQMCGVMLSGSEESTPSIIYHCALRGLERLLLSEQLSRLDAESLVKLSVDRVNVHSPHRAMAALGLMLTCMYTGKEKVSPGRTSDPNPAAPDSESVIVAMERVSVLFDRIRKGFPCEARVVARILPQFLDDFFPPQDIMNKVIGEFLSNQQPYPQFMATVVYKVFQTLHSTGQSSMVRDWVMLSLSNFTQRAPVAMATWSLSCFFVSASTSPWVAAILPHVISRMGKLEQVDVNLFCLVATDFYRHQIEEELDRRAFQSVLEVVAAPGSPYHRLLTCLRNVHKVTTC
Numbers without * were called inactive; nt = no result shown; + = active, no number. A selection: hits, their analogues and other compounds. The true share with any hit is near 3.6%. Rule as the data show it: active = inhibition above about 50%; inactive = the rest.

SMILES | Pf apPOL block | mHTT-CaM PPI inh
COc1ccc(-c2ncc3c(n2)CCN(S(=O)(=O)c2cc(F)ccc2F)C3)cc1 | -1.2 | -5.8
CC(C)n1c(C(O)c2ccc(OCc3ccccc3)cc2)nc2ccccc21 (configuration not stated) | 9.8 | 81.1*
COc1cc(C2c3c(oc4ccc(Cl)cc4c3=O)C(=O)N2C)cc(OC)c1OC (configuration not stated) | 0.9 | -5.0
CCNC(=O)c1cc2c(=O)n3cccc(C)c3nc2n(C(C)CC)c1=N (configuration not stated) | -7.0 | -6.0
Cc1ccc(C(=O)N2CC3CC(NS(=O)(=O)c4ccccc4)C2C3)cn1 (configuration not stated) | 1.9 | -1.1
CCc1cc(C(=O)N2CCN(c3cc(C)ccc3C)CC2)nc2ccnn12 | 1.4 | 54.1*
COc1ccc(C2Oc3c(OC)cccc3C3CC(c4cccs4)=NN32)cc1 (configuration not stated) | -15.3 | 50.0*
N#Cc1c(-c2ccccc2)cc(-c2ccc(F)cc2)nc1F | nt | -0.3
CC(C)NC(=O)c1ccccc1NC(=O)CN(c1ccccc1F)S(=O)(=O)c1ccccc1 | 91.9* | 2.8
CCC(=O)NCc1nc2c(n1C)CN(S(=O)(=O)Cc1ccccc1)CC2 | -5.1 | -1.5
CCC1(C)Oc2ccccc2C2CC(c3ccccc3)=NN21 (configuration not stated) | -0.1 | 44.0
Oc1cccc(Nc2nc(-c3ccccc3)cs2)c1 | -1.7 | 33.0
CC(C)n1c(=O)c(N2CCN(C(=O)c3ccccc3)CC2)nc2ccncc21 | -3.9 | 8.1
O=[N+]([O-])c1cccc(C=Nc2ccc(O)c(-c3nc4ccccc4[nH]3)c2)c1O | 0.5 | 68.0*
CC=Cc1ccc(OC2OC(CO)C(O)C(O)C2NC(C)=O)c(OC)c1 (configuration not stated) | -10.4 | -6.6
CCOc1cccc2c1OC(c1cccc(OC)c1)N1N=C(c3ccco3)CC21 (configuration not stated) | -19.7 | 28.0
CCCCOc1ccc(CNc2ccc3c(c2)OCO3)cc1 | 0.0 | 91.5*
CCOC(=O)c1cccc(NC(=O)N2CCc3nc4cc[nH]n4c(=O)c3C2)c1 | -0.2 | 7.9
CCCC(=O)Nc1ccc(-c2nc(-c3ccccc3)co2)cc1 | 0.0 | 6.2
O=C(O)CC(CC(=O)Nc1ccc(C(=O)O)cc1)c1ccccc1 (configuration not stated) | 94.4* | -4.8
O=C1NN(c2ccccc2)C(=O)C2C(c3ccccc3)C=CC(c3ccccc3)C12 (configuration not stated) | 2.1 | 24.0
CCN1CCN(c2ncc3c(n2)CCN(Cc2ccc(Cl)c(F)c2)C3)CC1 | 0.8 | 62.6*
CC(C)(C)C(O)CCNC(=O)CSc1ccc(F)cc1 (configuration not stated) | 2.6 | -1.4
O=C1Nc2ccc(Br)cc2/C1=C/c1ccccc1 | -6.5 | 48.0
CCOc1cc(/C=C(\C#N)c2nn(-c3ccccc3)c(N)c2C#N)cc(Br)c1OC | -1.7 | 56.2*
SMILES | Pf apPOL block | mHTT-CaM PPI inh
C=CCc1ccccc1OCC(O)CN1CCN(c2ccccc2)CC1 (configuration not stated) | -1.3 | 74.4*
Cc1ccc(Cl)cc1NC1=CC(=NS(=O)(=O)c2cccs2)c2ccccc2C1=O | -6.3 | 79.0*
Fc1ccc(CN2CCc3nc(N4CCN(c5ncccn5)CC4)ncc3C2)cc1 | -2.1 | 99.9*
CC(=O)C1=C(C)NC(C)=C(C(C)=O)C1c1cccc([N+](=O)[O-])c1 | -7.6 | nt
CC1=CC(=O)C(C(C)C)=C/C1=N\OC(=O)c1cccs1 | 6.6 | +
CN(C)c1ccc2[nH]c3c(C(=O)O)cc(=O)c(=O)c=3oc2c1 | nt | 66.5*
Cc1nc2c(oc3nc(-c4ccco4)c4c(c32)CC(C)(C)OC4)c(-c2ccccc2)c1C(=O)O | -2.0 | 49.0
Cn1c(=O)c2ccnn2c2ccc(C(=O)NCc3ccc(C(F)(F)F)cc3)cc21 | 0.3 | 2.7
O=C(c1ccnc(N2CCNC(c3ccccc3)C2)c1)N1CCCC1 (configuration not stated) | -4.2 | -0.9
CC(=O)COc1ccc2c(c1)OC(=Cc1ccc(F)cc1)C2=O | -4.0 | 6.1
CCCC1CCC2(CC1)CC[C@@H]2OC(=S)Nc1ccc(Cl)cc1 (some centres not stated) | -5.6 | -14.5
O=C(O)C1CSC(c2cc(Br)ccc2O)N1 (configuration not stated) | 7.9 | 56.0*
COc1ccc(C(CCN2CCCC(C)C2)c2c(O)cc(OC)cc2OC)cc1 (configuration not stated) | -1.3 | 15.3
CCc1ccc(/C=c2\sc3ncnn3c2=O)cc1 | -1.0 | 8.0
CCC(=O)NC(c1ccc(Cl)cc1)c1ccc2cccnc2c1O (configuration not stated) | -3.1 | 100.0*
Cc1nnsc1C(=O)Nc1nnc(-c2ccco2)o1 | 3.7 | -2.0
Clc1cccc(CN2CCc3nc(N4CCN(c5ccccc5)CC4)ncc3C2)c1 | 1.7 | 24.6
CC(=O)NC(c1ccc(C)cc1)c1ccc2cccnc2c1O (configuration not stated) | -0.9 | 100.0*
COc1cccc2sc(N(C)CC(=O)NCCc3cccs3)nc12 | -13.5 | -2.5
CCOc1ccc2c(C)nc(N=C(N)NC(=O)CC)nc2c1 | -1.3 | -5.0
CCN(CC)c1ccc(CN2CCN(C)CC2)cc1 | 0.4 | 67.9*
CC1CCN(Cc2csc(N3CCN(C(=O)CCc4ccccc4)CC3)n2)CC1 | -5.4 | 10.8
Cc1ccc(-c2csc(Nc3ccc(F)cc3)n2)cc1 | -1.8 | 34.8
Cc1ccc2cccc(SCc3ccc([N+](=O)[O-])cc3)c2n1 | -1.1 | 3.2
O=C1CCC(=O)N1c1cccc(S(=O)(=O)N2CCOCC2)c1 | 0.6 | -3.1
SMILES | Pf apPOL block | mHTT-CaM PPI inh
CCCC(=O)NC(c1ccc(C(C)C)cc1)c1cc([N+](=O)[O-])c2cccnc2c1O (configuration not stated) | -1.9 | 51.4*
O=[N+]([O-])c1ccc(/C=C/S(=O)(=O)N2C=Cc3ccccc3C2c2c[nH]c3ccccc23)cc1 (configuration not stated) | 1.9 | 57.0*
NS(=O)(=O)c1ccc(CNC(=O)Cc2csc(NC(=O)c3cccs3)n2)cc1 | -7.0 | -0.2
Fc1cccc(NCc2ccco2)c1 | 1.6 | 14.5
Cc1cc(C)n(-c2nnc(N)nn2)n1 | nt | 1.8
O=C(Nc1ccc(F)cc1)C1CCCN(c2nnc3ccc(Cl)cn23)C1 (configuration not stated) | 8.3 | 7.8
COc1ccc(C2=N/C(=C\c3ccc(OC)cc3OC)C(=O)O2)c(Br)c1 | -1.4 | 0.0
O=C1ON=C(CSc2ccccc2)C1=Cc1ccccc1 | 61.3* | nt
CC(=O)NC(Nc1sc2c(c1C#N)CCCC2)C(Cl)(Cl)Cl (configuration not stated) | -6.2 | 29.0
O=C(Nc1cccc(Br)c1)c1cc(-c2ccco2)nc2ccccc12 | -5.7 | 23.0
Cc1ccc(NC(=O)c2cc3c(CO)cnc(C)c3oc2=Nc2ccc(C(F)(F)F)cc2)cc1 | 3.5 | -3.0
CC(=O)NC(c1ccc([N+](=O)[O-])cc1)c1ccc2cccnc2c1O (configuration not stated) | -3.8 | 100.3*

Compound activity: PubChem BioAssay, University of Kansas High Throughput Screening Laboratory
